13 sequences from PMC8384837, “Expanding the binding specificity for RNA recognition by a PUF domain” can be followed below.

What all share (experiment): yeast three-hybrid, YBZ-1, SC-Leu-His + 0.5 mM 3-AT, 4 days
Holding throughout (conditions): tags: N-Gal4 AD-HA kept; label: inside an RPR1-promoter hybrid RNA with tandem MS2 sites; ssRNA

One experiment addresses PUM1 PUF domain R1-TFE (Homo sapiens, UniProt Q14671 828-1176, S863T;R864F;Q867E). A digest of the protocol:
(§1)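 Pumilio-1 PUF domain libraries, randomized at the three base-contacting residues of each repeat, were co-expressed with matching RNA elements from a centromeric plasmid in strain YBZ-1, which carries a LexA–MS2 coat fusion and a HIS3 reporter. Transformants grew for four days on SC-Leu (input) or on SC-Leu-His + 0.5 mM 3-AT (selection), and the repeat regions were PCR-amplified and Illumina-sequenced. The interaction score is the log change in variant frequency from input to selection. That logarithm is base 2, with a pseudocount of 1 where a variant was absent.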

A further experiment addresses PUM1 PUF domain R1-RNS (Homo sapiens, UniProt Q14671 828-1176, S863R;R864N;Q867S). In outline:
as §1

A further experiment has as its target PUM1 PUF domain R3-ARP (Homo sapiens, UniProt Q14671 828-1176, C935A;Q939P). A digest of the protocol:
as §1

The target in the next experiment is PUM1 PUF domain R3-IFE (Homo sapiens, UniProt Q14671 828-1176, C935I;R936F;Q939E). In outline: as §1
The target of another experiment is PUM1 PUF domain R5-TKR (Homo sapiens, UniProt Q14671 828-1176, C1007T;R1008K;Q1011R). A digest of the protocol: as §1
The next experiment has as its target PUM1 PUF domain R5-KAD (Homo sapiens, UniProt Q14671 828-1176, C1007K;R1008A;Q1011D). A digest of the protocol: as §1
In the next experiment the target is PUM1 PUF domain R5-DLR (Homo sapiens, UniProt Q14671 828-1176, C1007D;R1008L;Q1011R). In outline: as §1
For another experiment, the target named is PUM1 PUF domain R3-GRV (Homo sapiens, UniProt Q14671 828-1176, C935G;Q939V). A digest of the protocol: as §1
The next experiment has as its target PUM1 PUF domain R8-GWQ (Homo sapiens, UniProt Q14671 828-1176, N1122G;Y1123W). A digest of the protocol: as §1
In another experiment the target is PUM1 PUF domain R4-SCS (Homo sapiens, UniProt Q14671 828-1176, N971S;H972C;Q975S). In outline:
as §1

The next experiment concerns the target PUM1 PUF domain R5-MRE (Homo sapiens, UniProt Q14671 828-1176, C1007M;Q1011E). A digest of the protocol:
as §1

The target of a further experiment is T1, PUM1 PUF domain R6-AFS (Homo sapiens, UniProt Q14671 828-1176, N1043A;Y1044F;Q1047S).
T1 sequence: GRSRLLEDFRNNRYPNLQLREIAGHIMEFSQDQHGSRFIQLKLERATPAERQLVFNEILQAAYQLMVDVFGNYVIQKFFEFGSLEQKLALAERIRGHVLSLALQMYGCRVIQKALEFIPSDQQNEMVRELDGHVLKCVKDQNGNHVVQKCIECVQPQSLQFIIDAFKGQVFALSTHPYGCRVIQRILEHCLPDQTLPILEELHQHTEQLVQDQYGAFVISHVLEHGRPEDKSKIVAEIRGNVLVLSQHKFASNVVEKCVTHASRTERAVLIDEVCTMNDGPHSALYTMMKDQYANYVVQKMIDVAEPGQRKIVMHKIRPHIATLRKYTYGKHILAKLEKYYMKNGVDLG
A digest of the protocol: as §1

A further experiment deals with PUM1 PUF domain R4-TRQ (Homo sapiens, UniProt Q14671 828-1176, N971T;H972R). A digest of the protocol: as §1
The next experiment addresses PUM1 PUF domain R4-EYD (Homo sapiens, UniProt Q14671 828-1176, N971E;H972Y;Q975D). In outline: as §1
A further experiment concerns the target PUM1 PUF domain R3-PWF (Homo sapiens, UniProt Q14671 828-1176, C935P;R936W;Q939F). In outline: as §1
The next experiment concerns the target PUM1 PUF domain R4-HNI (Homo sapiens, UniProt Q14671 828-1176, N971H;H972N;Q975I). A digest of the protocol:
as §1

Another experiment deals with PUM1 PUF domain R1-RQQ (Homo sapiens, UniProt Q14671 828-1176, S863R;R864Q). In outline:
as §1

In another experiment the target is PUM1 PUF domain R1-YAR (Homo sapiens, UniProt Q14671 828-1176, S863Y;R864A;Q867R). In outline:
as §1

The target in a further experiment is PUM1 PUF domain R4-SNF (Homo sapiens, UniProt Q14671 828-1176, N971S;H972N;Q975F). In outline:
as §1

In the next experiment the target is PUM1 PUF domain R3-RTG (Homo sapiens, UniProt Q14671 828-1176, C935R;R936T;Q939G). In outline:
as §1

Sequence of PUM1 PUF domain R4-SNF (Q14671 828-1176 N971S/H972N/Q975F): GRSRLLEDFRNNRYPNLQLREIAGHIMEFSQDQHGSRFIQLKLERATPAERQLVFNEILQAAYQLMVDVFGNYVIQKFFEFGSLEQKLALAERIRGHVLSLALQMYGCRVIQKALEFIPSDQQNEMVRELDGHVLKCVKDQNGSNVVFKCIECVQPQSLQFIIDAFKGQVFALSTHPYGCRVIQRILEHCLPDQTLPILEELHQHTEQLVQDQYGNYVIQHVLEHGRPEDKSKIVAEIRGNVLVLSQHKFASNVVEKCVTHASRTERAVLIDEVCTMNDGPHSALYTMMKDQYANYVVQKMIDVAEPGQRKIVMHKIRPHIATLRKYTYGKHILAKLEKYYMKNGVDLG
Sequence of PUM1 PUF domain R5-KAD (Q14671 828-1176 C1007K/R1008A/Q1011D): as the sequence (Q14671 828-1176 N971S/H972N/Q975F) above, with S144N, N145H, F148Q, C180K, R181A, Q184D counted along it
Sequence of PUM1 PUF domain R5-TKR (Q14671 828-1176 C1007T/R1008K/Q1011R): as the sequence (Q14671 828-1176 N971S/H972N/Q975F) above, with S144N, N145H, F148Q, C180T, R181K, Q184R counted along it
Sequence of PUM1 PUF domain R5-DLR (Q14671 828-1176 C1007D/R1008L/Q1011R): as the sequence (Q14671 828-1176 N971S/H972N/Q975F) above, with S144N, N145H, F148Q, C180D, R181L, Q184R counted along it

“GGCUAGAACUAGUGGAUCCCCCGGCGCCCGGCGGCUCGAGCCCGGGUAAGUGUAAAUGGUCUGCAUGCCGCCGGGCGCCAUGCCUGCAGGUCGACUCUAGAAAACAUG”: the binding signal in the experiment with PUM1 PUF domain R1-TFE was 6.33 log2 enrichment (interaction score); with PUM1 PUF domain R1-RNS, 0.7 log2 enrichment (interaction score).

Regarding “GGCUAGAACUAGUGGAUCCCCCGGCGCCCGGCGGCUCGAGCCCGGGUAAGUGUAAGUAGUCUGCAUGCCGCCGGGCGCCAUGCCUGCAGGUCGACUCUAGAAAACAUG”, the results for the binding signal with PUM1 PUF domain R3-ARP and with PUM1 PUF domain R3-IFE were 1.52 log2 enrichment (interaction score) and 5.39 log2 enrichment (interaction score), respectively.

As to “GGCUAGAACUAGUGGAUCCCCCGGCGCCCGGCGGCUCGAGCCCGGGUAAGUGUCAAUAGUCUGCAUGCCGCCGGGCGCCAUGCCUGCAGGUCGACUCUAGAAAACAUG”, the binding signal with PUM1 PUF domain R5-TKR is 6.59 log2 enrichment (interaction score); in the experiment with PUM1 PUF domain R5-KAD, 2.78 log2 enrichment (interaction score); in the experiment with PUM1 PUF domain R5-DLR it was 4.71 log2 enrichment (interaction score).

Regarding “GGCUAGAACUAGUGGAUCCCCCGGCGCCCGGCGGCUCGAGCCCGGGUAAGUGUAAAUAGUCUGCAUGCCGCCGGGCGCCAUGCCUGCAGGUCGACUCUAGAAAACAUG”, the binding signal with PUM1 PUF domain R3-GRV was 2.81 log2 enrichment (interaction score); with PUM1 PUF domain R8-GWQ it was 2.82 log2 enrichment (interaction score); in the experiment with PUM1 PUF domain R4-SCS, 2.13 log2 enrichment (interaction score); in the experiment with PUM1 PUF domain R5-MRE, 1.14 log2 enrichment (interaction score); with PUM1 PUF domain R3-ARP, 4.92 log2 enrichment (interaction score); with PUM1 PUF domain R6-AFS, 1.74 log2 enrichment (interaction score). The binding signal with PUM1 PUF domain R4-TRQ is 4.68 log2 enrichment (interaction score); with PUM1 PUF domain R4-EYD, 2.77 log2 enrichment (interaction score); with PUM1 PUF domain R3-PWF it was 3.15 log2 enrichment (interaction score).

On to “GGCUAGAACUAGUGGAUCCCCCGGCGCCCGGCGGCUCGAGCCCGGGUAAGUGUUAAUAGUCUGCAUGCCGCCGGGCGCCAUGCCUGCAGGUCGACUCUAGAAAACAUG”, for which, in the experiment with PUM1 PUF domain R5-MRE, the binding signal is 0.96 log2 enrichment (interaction score).

“GGCUAGAACUAGUGGAUCCCCCGGCGCCCGGCGGCUCGAGCCCGGGUAAGUGUGAAUAGUCUGCAUGCCGCCGGGCGCCAUGCCUGCAGGUCGACUCUAGAAAACAUG”: the binding signal in the experiment with PUM1 PUF domain R5-MRE was 2.77 log2 enrichment (interaction score).

In the case of “GGCUAGAACUAGUGGAUCCCCCGGCGCCCGGCGGCUCGAGCCCGGGUAAGUGUAUAUAGUCUGCAUGCCGCCGGGCGCCAUGCCUGCAGGUCGACUCUAGAAAACAUG”, the figures for the binding signal with PUM1 PUF domain R4-SCS and with PUM1 PUF domain R4-HNI were 1.72 log2 enrichment (interaction score) and 4.84 log2 enrichment (interaction score), respectively.

As for “GGCUAGAACUAGUGGAUCCCCCGGCGCCCGGCGGCUCGAGCCCGGGUAAGUGUAAAUCGUCUGCAUGCCGCCGGGCGCCAUGCCUGCAGGUCGACUCUAGAAAACAUG”, the figures for the binding signal with PUM1 PUF domain R1-RQQ, with PUM1 PUF domain R1-RNS and with PUM1 PUF domain R1-YAR were 3.45 log2 enrichment (interaction score), 2.4 log2 enrichment (interaction score) and 6.19 log2 enrichment (interaction score), respectively.

“GGCUAGAACUAGUGGAUCCCCCGGCGCCCGGCGGCUCGAGCCCGGGUAAGCGUAAAUAGUCUGCAUGCCGCCGGGCGCCAUGCCUGCAGGUCGACUCUAGAAAACAUG”: the binding signal in the experiment with PUM1 PUF domain R8-GWQ was 3.56 log2 enrichment (interaction score).

Turning to “GGCUAGAACUAGUGGAUCCCCCGGCGCCCGGCGGCUCGAGCCCGGGUAAGUGAAAAUAGUCUGCAUGCCGCCGGGCGCCAUGCCUGCAGGUCGACUCUAGAAAACAUG”, the binding signal with PUM1 PUF domain R6-AFS is 3.01 log2 enrichment (interaction score).

Turning to “GGCUAGAACUAGUGGAUCCCCCGGCGCCCGGCGGCUCGAGCCCGGGUAAGUGUAAAUUGUCUGCAUGCCGCCGGGCGCCAUGCCUGCAGGUCGACUCUAGAAAACAUG”, the binding signal in the experiment with PUM1 PUF domain R1-TFE is 3.49 log2 enrichment (interaction score); with PUM1 PUF domain R1-YAR, 5.79 log2 enrichment (interaction score).

Take “GGCUAGAACUAGUGGAUCCCCCGGCGCCCGGCGGCUCGAGCCCGGGUAAGUGUACAUAGUCUGCAUGCCGCCGGGCGCCAUGCCUGCAGGUCGACUCUAGAAAACAUG”: the values for the binding signal in the experiment with PUM1 PUF domain R4-SCS and with PUM1 PUF domain R4-SNF were 0.74 log2 enrichment (interaction score) and 3.39 log2 enrichment (interaction score), respectively.

On to “GGCUAGAACUAGUGGAUCCCCCGGCGCCCGGCGGCUCGAGCCCGGGUAAGUGUAAUUAGUCUGCAUGCCGCCGGGCGCCAUGCCUGCAGGUCGACUCUAGAAAACAUG”, for which the binding signal in the experiment with PUM1 PUF domain R3-GRV was 1.12 log2 enrichment (interaction score); with PUM1 PUF domain R3-ARP it was 1.4 log2 enrichment (interaction score); with PUM1 PUF domain R3-RTG, 2.9 log2 enrichment (interaction score); in the experiment with PUM1 PUF domain R3-PWF, 1.18 log2 enrichment (interaction score).
